In the library only some 3.1% were active in any assay of this set; here they are far more common.
Imprint erasure: qHTS Assay for Compounds that Induce Erasure of Genomic Imprints. mouse ES Peg3-LacZ reporter, beta-gal luminescence, 40 h. Potency, µM (highest dose often 60.7 µM), for inactives: at the highest dose activity change, positive = activation, hits mostly activators. actives 0.02% (n = 110,000)
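Gelatin-coated wells received 300 freshly trypsinized female ES cells with a Peg3LacZ-Neo reporter on the maternal allele, then incubated 40 hours at 37C. BetaGlo was added for 5 minutes at room temperature before a single luminescence read.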
HEK293 cAMP cs: qHTS Assay for Agonists of the Thyroid Stimulating Hormone Receptor: Activators of Intracellular cAMP Concentrations in Parental HEK 293; actives 2.5% (n = 73,000); Potency, µM (titrated, usually from 57.1 µM), inactives show at the highest dose activation, hits mostly activators; parental HEK293 CNG cAMP sensor, membrane potential fluorescence; also: % of control where 0% means no effect; nearly all actives have a fitted effect of over 55% in size
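Parental HEK 293 cells stably expressing a modified CNG channel (no TSHR) report cAMP rise as membrane depolarization. Membrane potential dye with 100 uM RO 20-1724 was loaded for 60 min at room temperature, then compound added for 30 min; fluorescence read at 590 nm.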
IkB sig inh: IkB Signaling; ABC-DLBCL IkBa-CBG/CBR dual luciferase ratio, 4 h; response scale: scaled: untreated 0%, proteasome inhibitor 100%; Potency, µM (top dose mostly 57.1 µM), for the others: at the highest dose IkBa stabilization activation; actives 0.04% (n = 110,000); AID 445, 2006; active = well fitted curve in the direction sought with a large enough effect in the signal ratio, not every such curve was filed as active; inconclusive = small, poorly fitted or top-dose-only effect, or a change in a side signal; the % refers to the signal ratio;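 also: the direction sought is a rising ratio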
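In this assay, an IκBα–CBG68 fusion accumulates when IKK-driven degradation is blocked; native CBR normalizes for cell number. OCI-Ly3 cells were treated 4 h with compound and doxycycline, then green and red light read after Chroma-Glo addition.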
p53ts 39C kill: qHTS Screen for Compounds that Selectively Target Cancer Cells with p53 Mutations: Cytotoxicity of p53ts Cells at the Nonpermissive Temperature; H1299-p53A138V viability at 39C, ATP luminescence, 24 h; Potency, µM (series often up to 46.1 µM), without a hit: at the top dose activity change, negative = cell killing, most hits filed as cytotoxic; actives 1.5% (n = 130,000); AID 902, 2007; also: % is scaled to controls: 0 for no effect and ±100 for the full control effect; nearly all actives have a fitted effect of over 55% in size
p53ts 32C tox: qHTS Screen for Compounds that Selectively Target Cancer Cells with p53 Mutations: Cytotoxicity of p53ts Cells at the Permissive Temperature; H1299-p53A138V at 32C, ATP luminescence viability, 24 h; Potency, µM (top dose mostly 46.1 µM), for inactives: at the highest dose activity change, negative = cytotoxicity, hits mostly cytotoxic; actives 0.93% (n = 130,000); AID 924, 2007;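 also: 0% = DMSO and -100% = full killing by reference compound; nearly all actives have a fitted effect of over 55% in size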
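H1299-p53 A138V cells (temperature-sensitive p53) exposed 24 h to up to 46 uM compound at 32C, where p53 is wild-type in conformation. Viability read as ATP luminescence and normalised to DMSO and 100 uM tamoxifen. AC50 fitted with the Hill equation.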
TSHR ag: qHTS Assay for Agonists of the Thyroid Stimulating Hormone Receptor; Thyrotropin receptor (Homo sapiens), P16473; HEK293-CNG-TSHR cells (CNG channel as cAMP sensor), membrane potential dye, cAMP; Potency, µM (top dose mostly 57.1 µM), for inactives: top-dose activation, most hits filed as activators; actives 0.48% (n = 73,000); active = well fitted activation curve with a large enough effect in the main read-out, with a control signal flat, not every such curve was filed as active; inconclusive = small, poorly fitted or top-dose-only effect, or a change in a side signal; inactive = no such curve, though single readings can be large or run the other way; % of control where 0% means no effect;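 also: the control signal comes from parental cells without the receptor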
Target sequence (P16473 whole entry, looked up): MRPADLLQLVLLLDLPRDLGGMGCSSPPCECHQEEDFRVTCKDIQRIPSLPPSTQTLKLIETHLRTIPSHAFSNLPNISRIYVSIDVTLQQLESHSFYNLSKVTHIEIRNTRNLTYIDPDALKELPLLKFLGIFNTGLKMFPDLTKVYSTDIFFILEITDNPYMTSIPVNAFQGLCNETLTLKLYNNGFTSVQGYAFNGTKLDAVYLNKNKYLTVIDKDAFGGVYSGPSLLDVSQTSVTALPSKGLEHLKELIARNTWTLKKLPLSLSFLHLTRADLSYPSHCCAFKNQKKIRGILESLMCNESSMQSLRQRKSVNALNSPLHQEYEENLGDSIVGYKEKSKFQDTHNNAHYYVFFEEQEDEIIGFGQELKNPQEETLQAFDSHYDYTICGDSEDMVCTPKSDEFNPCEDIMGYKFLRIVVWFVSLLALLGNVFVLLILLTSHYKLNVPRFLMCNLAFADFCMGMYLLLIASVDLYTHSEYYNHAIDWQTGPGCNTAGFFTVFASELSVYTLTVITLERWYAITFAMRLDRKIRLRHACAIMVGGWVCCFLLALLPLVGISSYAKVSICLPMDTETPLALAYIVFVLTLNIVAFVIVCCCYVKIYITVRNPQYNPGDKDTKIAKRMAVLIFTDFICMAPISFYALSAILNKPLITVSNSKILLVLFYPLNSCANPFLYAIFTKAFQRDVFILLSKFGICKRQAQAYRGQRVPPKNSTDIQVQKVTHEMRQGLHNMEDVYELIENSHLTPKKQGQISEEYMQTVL
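cAMP rise detected as CNG-channel membrane depolarization by fluorescent dye (emission 590 nm), 30 min after compound, following 60 min dye loading containing 100 uM RO 20-1724 at room temperature. Cells: TSHR/CNG HEK 293, with parental CNG HEK 293 as control.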
Numbers without * were called inactive; ? = inconclusive; . = no result shown; [ ] = dose if it differs, or a comment. Unless noted, calls follow the shape of the dose curve; as a rule, active = well fitted curve in the direction sought with a large enough effect; inconclusive = small, poorly fitted or top-dose-only effect, or another doubt; inactive = no such curve, though single readings can be large; an effect the other way counts as inactive or inconclusive. Potency is read from the fitted curve at half-maximal effect.

SMILES	Imprint erasure	HEK293 cAMP cs	IkB sig inh	p53ts 39C kill	p53ts 32C tox	TSHR ag
Cc1ccc(-c2nnc(SCC(=O)Nc3ccccc3F)o2)cc1	-91.0%	6.0%	?	2.51µM*	5.01µM*	16.0%
COc1ccc(-n2ncc3c(NCC(C)C)ncnc32)cc1	.	3.9%	.	?	?	29.3%
CCOc1ccc(-c2cc(C(=O)N3CCN(C)CC3)c3ccccc3n2)cc1	-10.5%	19.9%	2.2%	3.98µM*	2.51µM*	9.6%
Cc1ccc(Cn2ccnc2SCC(=O)Nc2nnc(C)s2)cc1	5.2%[10.9 µM]	.	3.2%	-3.8%	0.5%	.
Cc1nc2nc(-c3ccccc3)cc(=O)n2[nH]1	-88.9%	8.1%	9.7%	12.6µM*	15.8µM*	2.1%
Cc1nn(CC(=O)NCc2ccccc2)c(=O)c2ccccc12	22.6%	2.5%	-0.5%	4.6%	9.1%	-0.5%
Cc1ccc(NC(=O)N2CCC(c3ccccc3)C2)cc1C (stereo not drawn)	-11.7%[10.9 µM]	.	20.6%	12.6µM*	?	.
O=C(Cn1cnc2c(oc3ccccc32)c1=O)N1CCCc2ccccc21	2.5%	0.0%	-0.9%	11.4%	-6.1%	1.7%
COc1ccccc1NC(=O)Cn1c(=O)n(CCCCCC(=O)NCc2ccccc2)c(=O)c2sccc21	-7.5%[10.9 µM]	.	?	-12.2%	2.8%	.
CCC1CCCCN1C(=O)Cn1c(C(=O)OC)cc2sc(Cl)cc21 (stereo not drawn)	-8.4%	15.8µM*	2.3%	2.2%	?	?
COc1ccccc1N1C(=O)N(C(C)=O)C2C1Nc1ccccc1N2C (stereo not drawn)	-9.8%	15.9%	24.5%	?	?	-1.3%
Cc1ccc(NC(=O)CN2C(=O)COc3ccc(S(=O)(=O)Nc4ccccc4)cc32)c(C)c1	18.8%[10.9 µM]	.	?	-13.8%	12.2%	.
COc1ccc(-c2nnc3sc(COc4ccc(C)cc4)nn23)cc1	2.3%	20µM*	4.6%	6.9%	-1.7%	?
CCC(=O)N1CCCc2cc(S(=O)(=O)N3CCN(c4ncccn4)CC3)ccc21	-10.6%	7.2%	3.5%	-6.3%	-3.3%	4.0%
Cc1ccc(-c2cc3c(nn2)-c2ccccc2C3=O)cc1	-94.6%	6.8%[11.4 µM]	?	0.398µM*	0.501µM*	.
COc1ccc(C(=O)Nc2nc(C)c(C(=O)N(C)C)s2)cc1OC	-46.4%	-0.4%	0.2%	-20.0%	12.6µM*	3.1%
CCCCOc1ccc(C(=O)Nc2cccc(C)n2)cc1	2.9%	26.2%	?	15.8µM*	12.6µM*	2.4%[11.4 µM]
CC1(C)CCC2=C(O1)c1ccccc1C(=O)C2=O	-78.7%	-12.9%	?	5.01µM*	5.01µM*	-8.7%
COc1ccc(CNC(=O)CN2C(=O)COc3ccccc32)c(OC)c1	?	.	?	-26.4%	1.1%	.
COC(=O)c1ccc(CSc2nc(C)nc3c2c(=O)n(C)c(=O)n3C)o1	-6.0%	25.1µM*	1.7%	13.1%	?	?
CCOC(=O)c1c(-c2ccccc2)oc2ccc(NS(=O)(=O)c3ccccc3)cc12	-26.5%[10.9 µM]	.	?	15.8µM*	42.7%	.
CCOc1ccc(-c2cc(C(=O)N3CCN(c4ccccn4)CC3)c3ccccc3n2)cc1	-16.9%	11.5%	2.3%	?	2.51µM*	4.3%[11.4 µM]
CCOC(=O)C1CCN(CCC(=O)Nc2ccc(Br)c(C)c2)CC1	-15.0%[10.9 µM]	.	5.6%	6.7%	-7.5%	.
CCN(C1CCCCC1)S(=O)(=O)c1cn(C)c(=O)n(C)c1=O	-12.3%	3.16µM*	-0.5%	14.8%	5.9%	?
Cc1ccc(CNC(=O)c2cnc(N3CCCCC3)c3ccccc23)cc1	17.0%[10.9 µM]	.	?	-18.2%	3.4%	.
